In PubChem BioAssay AID720513 (Broad Institute, 2013):
Among all 2,100 compounds or so, about 480 (23%) were called active. Another 5% or so got no clear call; they are omitted.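 The calls were made as follows: active = fitted curve reaches 40% activation at or below the top valid concentration, in every replicate test; inconclusive = replicate tests disagree on the call; inactive = the rest, including activity in the opposite direction.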 A selection follows. A call without a number means that no potency is given here. Potency and affinity values are given separately.

Experiment: PGC1a acetylation increase, cellular AlphaLISA – cell-based, cherry-picked samples, set 6, dose response (AID 720513);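 also: cells made to overexpress flag tagged PGC1a plus GCN5 acetyltransferase by viral infection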
Settings: U2OS PGC1a acetylation AlphaLISA, overnight, 0 = neutral, -100 = inhibitor control; series mostly up to 19.5 µM
In the case of `CC(=O)N(C)C[C@@H]1Oc2cc(-c3ccc(F)cc3)ccc2S(=O)(=O)N([C@H](C)CO)C[C@H]1C`, the outcome is reported as “inactive”. In the case of `C[C@@H]1CN([C@@H](C)CO)C(=O)c2cccc(NC(=O)C3CCCCC3)c2O[C@@H]1CN(C)CC1CCCCC1`, the outcome is reported as “inactive”. For `O=C(Nc1cccc(Cl)c1)c1cncn1-c1ccc(F)cc1`, the outcome was “inactive”. In the case of `COc1cc(NC(=O)c2[nH]cnc2C(N)=O)cc(C(=O)Nc2cccc(C(F)(F)F)c2)c1`, the outcome is reported as “inactive”. For `COc1cnc(-c2ccccn2)nc1Sc1ccc(C)cc1`, the outcome was “inactive”. With `CCOC(=O)C1(Cc2cccc(Cl)c2)CCCN(C(=O)c2cccnc2)C1` (centres undefined) the outcome was “inactive”. In the case of `C[C@H]1CCCCO[C@@H](CN(C)C(=O)c2ccccc2)[C@@H](C)CN([C@@H](C)CO)C(=O)c2cc(NC(=O)Nc3ccc(F)cc3)ccc2O1`, the outcome is reported as “inactive”. For `C[C@H]1CN([C@@H](C)CO)C(=O)CCCn2nncc2CO[C@@H]1CN(C)C(=O)c1ccc(N2CCN(C)CC2)cc1`, the outcome was “inactive”. In the case of `C[C@H]1CN([C@@H](C)CO)C(=O)c2cc(-c3cncnc3)cnc2O[C@@H]1CN(C)C(=O)c1cccc(F)c1`, the outcome is reported as “inactive”. In the case of `C[C@@H]1CN([C@@H](C)CO)C(=O)c2cc(NS(C)(=O)=O)ccc2O[C@@H](C)CCCCO[C@H]1CN(C)C(=O)Nc1ccc(F)cc1`, the outcome is reported as “inactive”. With `C[C@@H]1CN([C@H](C)CO)C(=O)c2cccc(NC(=O)c3nc4ccccc4s3)c2O[C@@H]1CN(C)C(=O)Nc1ccc(F)cc1` the outcome was “inactive”. With `C[C@H]1CN([C@@H](C)CO)C(=O)c2cc(C#Cc3ccc(F)cc3)cnc2O[C@@H]1CN(C)C(=O)Nc1ccc(F)cc1` the outcome was “inactive”. With `CCOC(=O)CN1C(=N)N(c2nc(NC(C)C)nc(OC)n2)CC1=O` the outcome was “inactive”. With `CC1CCc2sc(C(=O)Nc3nnc(SCc4ccc(F)cc4)s3)cc2C1` (centres undefined) the outcome was “inactive”. In the case of `CCc1ccc(-c2cn3nc(-c4ccccc4)cnc3n2)cc1`, the outcome is reported as “inactive”. For `COCC(=O)Nc1ccc2c(c1)OC[C@H](C)N(C(=O)c1ccccc1F)C[C@H](C)[C@H](OC)CN(C)C2=O`, the outcome was “inactive”. With `OC[C@@H]1[C@H](c2ccc(/C=C/c3ccccc3)cc2)[C@H]2CN(CCC(F)(F)F)CCCCN12` the outcome was “inactive”. In the case of `CCCCOc1ccc(CNC(=O)NS(=O)(=O)c2ccc(OCC(C)C)cc2)cc1`, the outcome is reported as “inactive”. With `CC(C)C#Cc1ccc2c(c1)O[C@@H](CN(C)Cc1ccccc1)[C@@H](C)CN([C@@H](C)CO)S2(=O)=O` the outcome was “inactive”. In the case of `COc1ccc(-c2cc(C(=O)O)[nH]n2)cc1OC`, the outcome is reported as “inactive”. With `COc1ccc(-c2nc3ccccc3c(=O)o2)cc1OC` the outcome was “inactive”. With `Cc1ccc(C(=O)N2CCN(c3ncccn3)CC2)cc1` the outcome was “inactive”. With `O=C(Nc1ccc(N2CCN(Cc3ccccc3F)CC2)cc1)c1ccc([N+](=O)[O-])o1` the outcome was “inactive”. For `N#Cc1cc(Oc2cccc3cccnc23)c(-n2nnc3ccccc32)cc1C#N`, the outcome was “inactive”. In the case of `O=C1CN(S(=O)(=O)Cc2ccccc2)C[C@@H]2[C@@H](c3ccc(C#Cc4cccc(F)c4)cc3)[C@@H](CO)N12`, the outcome is reported as “inactive”. With `COC(=O)c1ccc(OC)c(OC2CCCC2)c1` the outcome was “inactive”. For `N#Cc1ccc(-c2ccc([C@@H]3[C@H]4CNC[C@@H]3N4Cc3ccc4c(c3)OCO4)cc2)cc1`, the outcome was “inactive”. For `O=C(Cc1cccnc1)N1CC(=O)N2[C@H](CO)[C@@H](c3ccc(C#CC4CCCCC4)cc3)[C@H]2C1`, the outcome was “inactive”. In the case of `CCN(CC)C1CC(=O)N(c2ccc(Br)cc2)C1=O` (centres undefined), the outcome is reported as “inactive”. For `COC(=O)c1cc(C(=O)N2CCN(c3cccc(Cl)c3)CC2)cc([N+](=O)[O-])c1`, the outcome was “inactive”. For `COc1cccc(NC(=O)N2CCN(c3cccc(C)c3)C(C)C2)c1` (centres undefined), the outcome was “inactive”. In the case of `O=C(c1cc([N+](=O)[O-])ccc1N1CCCC1)N1CCCC1`, the outcome is reported as “inactive”. For `COC(=O)[C@]1(Cc2ccccc2)N=C(c2ccc(OCCCO)cc2)O[C@@H]1c1ccccc1`, the outcome was “inactive”. For `O=C(c1cccc(Cl)c1)N1CCN(c2ccc(N3CCOCC3)nn2)CC1`, the outcome was “inactive”. With `CCN1C(C#N)=C(C#N)N=C(C)CC1(C)C` the outcome was “inactive”. In the case of `CC1(C(=O)Nc2cccc(C#N)c2)CCN1C(=O)CCc1ccccc1` (centres undefined), the outcome is reported as “inactive”. For `COc1cc(CN2C[C@@H]3N[C@H](C2)C3c2ccc(/C=C/c3ccccc3)cc2)cc(OC)c1` (some centres undefined), the outcome was “inactive”. For `O=C1C=CCCN1S(=O)(=O)/C=C/c1ccccc1`, the outcome was “inactive”. With `CO[C@H]1CN(C)C(=O)c2ccc(NC(=O)Nc3ccccc3F)cc2OC[C@@H](C)NC[C@@H]1C` the outcome was “inactive”. In the case of `CC(=O)N(C1=C(N2CCOCC2)C(=O)c2ccccc2C1=O)c1ccc(C(=O)O)cc1`, the outcome is reported as “inactive”. For `Cc1cc(C)c(C#N)c(SCC(=O)Nc2nnc(-c3ccccc3)s2)n1`, the outcome was “inactive”. With `N#Cc1ccsc1NC(=O)CSc1nnc(NC2CC2)s1` the outcome was “inactive”. In the case of `Cc1ccc2nc(C)cc(OCC(=O)O)c2c1`, the outcome is reported as “inactive”. In the case of `C[C@@H]1CN([C@H](C)CO)C(=O)c2cc(C#CC3CC3)cnc2O[C@H]1CN(C)C(=O)Nc1ccc(F)cc1`, the outcome is reported as “inactive”. In the case of `Cc1[nH]c2ccc(C(C)C)cc2c1CC(=O)O`, the outcome is reported as “inactive”. In the case of `COc1ccc2c(c1)c1nc3ccccc3nc1n2CC(=O)OC(C)C`, the outcome is reported as “inactive”. For `CC(C)(C)c1ccc(C(=O)NCCN2CCOCC2)cc1`, the outcome was “inactive”. For `O=C(Nc1ccc(CN2CCOCC2)cc1)c1ccc(F)cc1`, the outcome was “inactive”. For `CC(C)(C)c1ccc(OCCSc2nc3ccccc3n2CC(=O)O)cc1`, the outcome was “inactive”. For `N=c1n(Cc2ccccc2)c2ccccc2n1CC(O)COc1ccc(Cl)cc1Cl` (centres undefined), the outcome was “inactive”. In the case of `Cc1nnc(SCC(=O)N2CCC(c3noc4ccc(F)cc34)CC2)s1`, the outcome is reported as “inactive”. For `CS(=O)c1nc(-c2ccc(Br)cc2)cc(-c2ccccc2)c1C#N` (centres undefined), the outcome was “inactive”. In the case of `CN(C)CCCNc1cc(-c2ccccc2)nc2cc(-c3cccc(F)c3)nn12`, the outcome is reported as “inactive”. With `C=CCn1c(C)cc(C(=O)Cn2ncc(Cl)c(Cl)c2=O)c1C` the outcome was “inactive”. With `Cc1cc(C)c(S(=O)(=O)NCC2CCC(C(=O)NCc3ccc4c(c3)OCO4)CC2)c(C)c1` (centres undefined) the outcome was “inactive”. For `Cc1noc(C)c1S(=O)(=O)Nc1ccc2c(c1)C(=O)N([C@H](C)CO)C[C@@H](C)[C@H](CN(C)Cc1ccc(C(F)(F)F)cc1)O2`, the outcome was “inactive”. For `O=c1oc(-c2ccccc2)nc2sc3c(c12)CCC3`, the outcome was “inactive”. In the case of `CCOC(=O)c1c(C)n(C)c2cc(Br)c(O)c(O)c12`, the outcome is reported as “inactive”. For `CCOC(=O)c1c2c(n(C)c1C)C(=O)C(=O)c1ccc(Br)cc1-2`, the outcome was “inactive”.
